# Results published in PubChem BioAssay.
# Calls of active or inactive are those of the source. Unless noted, the rule behind the calls is not given here.
# Key:
# [1] = HepG2 liver cancer cell viability effects, profiling panel, resazurin fluorescence, 24 h, PK04 Diversity Set (AID 1172); settings: higher = more signal; note: test concentration not given here
# [2] = basal S. cerevisiae growth modulation, no modifier, primary screen, OD600, strain BY4716, 24 h, basal condition (AID 1173); settings: OD600, 24 h, higher = more signal, called active from +8 up or from −8 down
# [3] = MM1S myeloma cell viability, profiling panel, resazurin fluorescence, basal, 24 h, PK04 Diversity Set (AID 1174); settings: higher = more signal, called active from +8 up or from −8 down;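 note: MM1S multiple myeloma cell line; test concentration not given here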
# [4] = target: Dihydroorotate dehydrogenase (quinone), mitochondrial (Plasmodium falciparum (isolate 3D7)) (UniProt Q08210); assay: PfDHODH enzyme inhibitors, primary screen, biochemical, C-terminal His tag, absorbance 600 nm (AID 1175); settings: DCIP absorbance 600 nm, higher = more signal, called active from +8 up or from −8 down;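 note: recombinant parasite enzyme with a five histidine tag at its C terminus; test concentration not given here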
# [5] = P. aeruginosa biofilm formation inhibitors, primary screen, strain PAO1, LB-PBS medium, absorbance 600 nm (AID 1176); note: test concentration not given here; settings: P. aeruginosa PAO1 growth/biofilm, A600, 12 h; higher = more signal
# [6] = S. cerevisiae RM11-1a growth modifiers, primary screen, strain RM11-1a, OD600, basal, 24 h (AID 1177); settings: OD600, 24 h, higher = more signal, called active from +8 up or from −8 down;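 note: cultures grown under basal conditions with no added stressor; test concentration not given here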
# [7] = E. coli acrAB mutant growth effects, primary screen, E. coli filamentation inducers, strain DRC39, OD650, 24 h (AID 1178); settings: higher = more signal, called active from +8 up or from −8 down;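 note: growth measured as culture turbidity by optical density at 650 nm; test concentration not given here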
# [8] = E. coli acrAB mutant growth effects, primary screen, E. coli filamentation inducers, strain DRC39, OD650, 48 h (AID 1179);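 note: screen aims at cell division blockers that make cells filament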; settings: E. coli DRC39 delta-acrAB growth, higher = more signal, called active from +8 up or from −8 down
# [9] = RPMI8226 myeloma cell viability, profiling panel, resazurin fluorescence, basal, 24 h, PK04 Diversity Set (AID 1180); settings: higher = more signal;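 note: RPMI8826 multiple myeloma cell line at 5000 cells per well; test concentration not given here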
# [10] = target: E3 ubiquitin-protein ligase XIAP (Homo sapiens) (UniProt P98170); assay: XIAP binders, primary screen, biophysical, small-molecule microarray, fluorescence 635 nm (AID 1181); settings: small-molecule microarray binding, higher = more signal;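 note: score merges 667 nm emission and signal to noise over triplicate slides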
# Chain of E3 ubiquitin-protein ligase XIAP (Homo sapiens) (P98170 whole entry, looked up): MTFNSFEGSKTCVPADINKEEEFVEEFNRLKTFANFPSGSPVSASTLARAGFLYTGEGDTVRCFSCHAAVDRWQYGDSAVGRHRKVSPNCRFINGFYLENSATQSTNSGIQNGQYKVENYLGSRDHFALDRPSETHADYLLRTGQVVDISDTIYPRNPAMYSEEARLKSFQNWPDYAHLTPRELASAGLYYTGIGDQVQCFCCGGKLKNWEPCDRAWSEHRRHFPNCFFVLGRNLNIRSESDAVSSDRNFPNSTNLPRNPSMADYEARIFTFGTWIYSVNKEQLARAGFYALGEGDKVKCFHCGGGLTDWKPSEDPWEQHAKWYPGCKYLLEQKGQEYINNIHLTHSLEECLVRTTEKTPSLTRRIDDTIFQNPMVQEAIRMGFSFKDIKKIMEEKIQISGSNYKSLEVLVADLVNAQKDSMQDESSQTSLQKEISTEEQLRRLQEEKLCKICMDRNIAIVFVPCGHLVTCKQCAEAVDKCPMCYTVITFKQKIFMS
# Chain of Dihydroorotate dehydrogenase (quinone), mitochondrial (Plasmodium falciparum (isolate 3D7)) (Q08210 whole entry, looked up): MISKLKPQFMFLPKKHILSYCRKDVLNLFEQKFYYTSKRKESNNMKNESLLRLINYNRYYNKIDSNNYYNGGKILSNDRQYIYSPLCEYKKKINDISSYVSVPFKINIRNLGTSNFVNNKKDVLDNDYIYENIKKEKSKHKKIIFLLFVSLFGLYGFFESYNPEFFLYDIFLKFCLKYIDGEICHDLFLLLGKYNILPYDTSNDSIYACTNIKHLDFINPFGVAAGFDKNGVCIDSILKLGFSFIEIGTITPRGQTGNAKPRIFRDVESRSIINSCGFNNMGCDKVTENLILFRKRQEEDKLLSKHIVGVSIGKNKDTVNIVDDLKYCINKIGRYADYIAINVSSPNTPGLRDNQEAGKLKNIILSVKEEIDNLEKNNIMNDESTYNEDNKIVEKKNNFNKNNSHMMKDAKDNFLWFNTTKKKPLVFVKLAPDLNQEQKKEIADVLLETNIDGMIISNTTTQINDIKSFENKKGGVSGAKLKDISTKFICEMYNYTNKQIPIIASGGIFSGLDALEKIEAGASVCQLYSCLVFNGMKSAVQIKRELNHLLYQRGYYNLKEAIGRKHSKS
SMILES,z-score [1],z-score [2],z-score [3],composite z-score [4],z-score [5],z-score [6],z-score [7],z-score [8],z-score [9],composite z-score [10]
C[N+](C)(C)CCCCCCNC(=O)[C@@H]1C[C@@H]2C(=O)N[C@@H](Cc3ccccc3)C(=O)N2[C@@H]1c1ccc(O)cc1,1.17,-0.471 (inactive),0.224 (inactive),-0.77 (inactive),0.615 (inactive),-0.0653 (inactive),0.457 (inactive),0.492 (inactive),0.25,-0.0882
CCCCCCc1nc(-c2ccc(OC)nc2)cc2c1[Si](C(C)C)(C(C)C)OC2,0.0579,0.721 (inactive),0.426 (inactive),-3.12 (inactive),-0.0391 (inactive),-0.483 (inactive),0.37 (inactive),0.212 (inactive),0.343,-0.0525
COCCOC(=O)N1C(=O)[C@@]2(c3cc(C#Cc4ccc(OC)cc4)ccc31)[C@H](c1ccc(OCCO)cc1)N1[C@H](c3ccccc3)[C@H](c3ccccc3)OC(=O)[C@H]1[C@@H]2C(=O)N1CCCCCCC1,-0.266,0.376 (inactive),0.699 (inactive),-1.31 (inactive),2.17 (inactive),0.277 (inactive),0.0117 (inactive),1.19 (inactive),0.746,0.0162
O=C1OCCC=C[C@H]2OC34C=CCN(CCN5CCOCC5)C(=O)[C@H]3N(CCCO)C(=O)[C@@H]4C12 (stereo not given in full),-0.368,-0.494 (inactive),-0.525 (inactive),0.394 (inactive),-0.481 (inactive),0.23 (inactive),-0.418 (inactive),-0.822 (inactive),-0.62,0.0143
C=CC[C@]1(C(=O)OC)N=C(c2ccc(OCCCO)cc2)O[C@H]1c1ccccc1N=[N+]=[N-],-0.344,-0.352 (inactive),-0.455 (inactive),0.823 (inactive),0.935 (inactive),1.6 (inactive),0.0005 (inactive),-1.12 (inactive),-0.406,0.509
CN1C(=O)[C@]2(CCS(=O)(=O)c3ccccc3)N=C(c3ccc(OCCCO)cc3)O[C@@H]2c2ccccc21,-0.0688,0.902 (inactive),-0.101 (inactive),0.349 (inactive),-0.0279 (inactive),2.34 (inactive),0.124 (inactive),-0.687 (inactive),-1.02,0.0506
C=CCC(OC(C)=O)[C@@H]1[C@@H](N(Cc2ccc(-c3ccccc3)cc2)C(=O)c2ccc(C)cc2)c2cc(OCCCO)ccc2N1C(=O)c1ccc2ccccc2c1 (stereo not given in full),-0.643,-0.766 (inactive),1.12 (inactive),-1.55 (inactive),-0.0877 (inactive),-1.99 (inactive),0.406 (inactive),0.67 (inactive),1.36,-0.0357
COCCOC(=O)N1C(=O)[C@@]2(c3cc(C#CCNC(N)=O)ccc31)[C@H](C(=O)NC[C@H](O)c1ccccc1)[C@H]1C(=O)O[C@H](c3ccccc3)[C@H](c3ccccc3)N1[C@@H]2c1ccc(OCCO)cc1,0.774,2 (inactive),-0.118 (inactive),1.14 (inactive),2.28 (inactive),2.87 (inactive),-0.0238 (inactive),-0.63 (inactive),0.381,0.135
COCCOC(=O)N1C(=O)[C@@]2(c3ccccc31)[C@H](C(=O)N1CCCCCCC1)[C@H]1C(=O)O[C@H](c3ccccc3)[C@H](c3ccccc3)N1[C@@H]2c1ccc(O)cc1,0.226,-0.975 (inactive),-1.51 (inactive),-0.862 (inactive),1.32 (inactive),-0.145 (inactive),-0.0831 (inactive),-0.303 (inactive),-1.03,0.782
O=C(NCC(F)(F)F)[C@@H]1c2ccccc2C(=O)N(CC23CC4CC(CC(C4)C2)C3)[C@H]1c1ccc(CO)cc1,0.26,-2.11 (inactive),-1.04 (inactive),-2.32 (inactive),1.43 (inactive),-2.97 (inactive),1.05 (inactive),0.823 (inactive),0.582,0.341
C=CCNC(=O)[C@@H]1[C@H]2C(=O)O[C@H](c3ccccc3)[C@H](c3ccccc3)N2[C@H](c2ccccc2OCCO)[C@@]12C(=O)N(C(=O)OCCOC)c1ccc(C#CCCO)cc12,-0.301,0.858 (inactive),-1.02 (inactive),-0.202 (inactive),1.32 (inactive),2.15 (inactive),0.251 (inactive),0.569 (inactive),-1.56,-0.0347
